About 79,000 compounds went through this panel and 15% of them were active in at least one assay; those are over-represented in the sample as a whole. Activity calls are given as the source filed them. Rule as the data show it: active = growth inhibition above about 70%; inactive = the rest.
What was measured:
[1] = NCI Yeast Anticancer Drug Screen. Data for the rad50 strain (AID 155);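 also: 0% = growth of vehicle-only cultures of the same strain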; conditions: S. cerevisiae rad50 strain growth inhibition; at 50.0 µM; stronger effect = higher value
Method in brief: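 Relative growth inhibition (compound vs vehicle) was measured in yeast with a defined repair-gene alteration.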

[2] = NCI Yeast Anticancer Drug Screen. Data for the mec2-1 strain (AID 157); conditions: S. cerevisiae mec2-1 strain, at 50.0 µM, stronger effect = higher value
Method in brief: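 mec2-1 yeast strain, carrying an alteration in DNA damage repair or cell cycle control, was exposed to compounds; growth inhibition was measured relative to vehicle-treated controls.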

[3] = NCI Yeast Anticancer Drug Screen. Data for the sgs1 mgt1 strain (AID 161);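 also: 0% = growth of cultures given vehicle only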; conditions: S. cerevisiae sgs1 mgt1 strain, at 50.0 µM, stronger effect = higher value
Method in brief: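 Growth of a repair-deficient yeast mutant was monitored after compound treatment and expressed as inhibition relative to vehicle-treated cultures.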

[4] = NCI Yeast Anticancer Drug Screen. Data for the cln2 rad14 strain (AID 165);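 also: 0% = growth equal to vehicle treated cultures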; conditions: S. cerevisiae cln2 rad14 strain, at 50.0 µM, stronger effect = higher value
Method in brief: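 Yeast carrying cln2 and rad14 alterations (cell cycle control and DNA damage repair) were exposed to compounds. Growth inhibition was measured against vehicle-treated controls.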

[5] = NCI Yeast Anticancer Drug Screen. Data for the bub3 strain (AID 167); conditions: S. cerevisiae bub3 mutant strain, at 50.0 µM, stronger effect = higher value
Method in brief: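 Screening used yeast with an engineered genetic alteration affecting cell cycle control. Compound-exposed cultures were compared with vehicle cultures, and reduced growth was taken as inhibition.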

[6] = NCI Yeast Anticancer Drug Screen. Data for the mlh1 rad18 strain (AID 175); conditions: S. cerevisiae mlh1 rad18 strain growth inhibition; at 50.0 µM; stronger effect = higher value
Method in brief: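 Growth inhibition of the yeast strain was measured after compound exposure and expressed relative to vehicle-treated controls. The strain carries defined defects in DNA damage repair.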

Measured: growth inhibition

Oc1ccccc1C=NCCN(CCN=Cc1ccccc1O)c1ccccc1
inactive: [1] 21.1% | [2] 7.1% | [3] 26.1% | [4] 12.8% | [5] 8.9% | [6] 32.5%

Cc1cccc(C(O)(c2cccc(C)c2)C2(O)CCCCC2)c1
inactive: [1] -9.45% | [2] -0.45% | [3] -0.9% | [4] 21.2% | [5] 1% | [6] 6.9%

CCN(CC)CC1CCCCCCCCCCC1=O (stereo unspecified)
inactive: [1] -30.3% | [2] -17.9% | [3] -32.7% | [4] 17.4% | [5] -44% | [6] -28.9%

COc1ccc(COC(=O)Nc2cccc(Cl)c2)cc1OC
inactive: [1] -11.5% | [2] 30% | [3] 20.1% | [4] -24.2% | [5] 30.8% | [6] 35.8%

CC(C)NCCO
inactive: [1] 23.1% | [2] -3% | [3] -1.85% | [4] 21.2% | [5] 0.3% | [6] 12.3%

O=C(NCc1ccco1)Nc1ccccc1Cl
inactive: [1] -24.9% | [2] -0.2% | [3] -6.2% | [4] 45.8% | [5] 4.25% | [6] -11%

N#CC1(C#N)C(c2ccccc2)C=CC12OCCCO2 (stereo unspecified)
inactive: [1] 10.9% | [2] 6.75% | [3] 3.9% | [4] 32% | [5] -5.3% | [6] 23.2%

CCOC(=O)/C=C(\N=P(c1ccccc1)(c1ccccc1)c1ccccc1)C(F)(F)C(F)(F)C(F)(F)C(F)(F)C(F)(F)F
inactive: [1] 19.4% | [2] 4% | [3] 32.4% | [4] 18.4% | [5] 20.2% | [6] 45.2%

Cc1cc(C(=O)C(C(c2ccccc2)N2CCOCC2)N2CCOCC2)ccc1Cl (stereo unspecified)
inactive: [1] 4.6% | [2] 7.15% | [3] 12.8% | [4] -1.35% | [5] 10.8% | [6] 26.9%

CCOc1c(/C=C\c2cc(/C=C/c3cccc(OC)c3OCC)c([N+](=O)[O-])cc2[N+](=O)[O-])cccc1OC
inactive: [1] 16.4% | [2] -13.7% | [3] 1.75% | [4] -36.6% | [5] -4.45% | [6] 9.55%

Cc1cc2c(c(C(=O)NCCC(=O)N[C@@H](C)C(=O)OCc3ccccc3)c1)Oc1c(cc(C)cc1C(=O)NCCC(=O)N[C@@H](C)C(=O)OCc1ccccc1)S2
inactive: [1] 24% | [2] 10.8% | [3] 30.1% | [4] 28.8% | [5] -9.8% | [6] 27.1%

CC1COB(c2ccccc2)OCC(C)N1CNC(=O)C1=C(O)C2(O)C(O)=C3C(=O)C4C(O)=CC=CC4C(C)(O)C3CC2C(N(C)C)C1=O (stereo unspecified)
inactive: [1] -8.75% | [2] 33.2% | [3] 34.6% | [4] -16.6% | [5] -6.85% | [6] 38.6%

CCC(C)SC1=NC(N)=NC2=NC=NC21 (stereo unspecified)
inactive: [1] -11.6% | [2] -2.85% | [3] -9.3% | [4] -21.8% | [5] 6.05% | [6] 4.25%

CNS(=O)(=O)c1ccc(C)cc1
inactive: [1] 2.15% | [2] -6% | [3] 0.6% | [4] 3.25% | [5] 0.45% | [6] 0.35%

CCCCCCCCCCCCCC(=O)OC
inactive: [1] 27.6% | [2] 15.3% | [3] 16.5% | [4] -9.3% | [5] -1.4% | [6] 31.4%

CC(=O)c1ccccc1NCC(=O)Nn1cnc2ccc(S(=O)(=O)Nc3ccccc3C(C)=O)cc2c1=O
inactive: [1] 7.25% | [2] -21.3% | [3] 12.9% | [4] 18.6% | [5] 11.5% | [6] 7.6%

CCCCCOS(=O)(=O)O
inactive: [1] -0.3% | [2] 4.3% | [3] -0.6% | [4] -11% | [5] -0.25% | [6] 5.3%

COc1ccc2c3c(c4ccccc4c2c1)C(=O)OC3=O
inactive: [1] 27.8% | [2] 11.2% | [3] 16.7% | [4] 18.6% | [5] 21.8% | [6] 19.2%

CC(C)=NOC(CCOC(=O)c1ccccc1)COC(=O)c1ccccc1 (stereo unspecified)
inactive: [1] -13.6% | [2] 0.1% | [3] -1.35% | [4] -10.4% | [5] -11.8% | [6] 7.75%

C1=C(c2ccccc2)C(c2ccccc2)=C(c2ccccc2)C(c2ccccc2)C(c2ccccc2)=N1 (stereo unspecified)
inactive: [1] 2.75% | [2] 10.2% | [3] -2.95% | [4] 21.4% | [5] -2.5% | [6] 8.55%

CCc1nc(N)nc(N)c1-c1ccc2nnn(O)c2c1
inactive: [1] -11.8% | [2] -7.45% | [3] -4.8% | [4] -40% | [5] 0% | [6] -3.1%

CC(C)OP(=O)(OC(C)C)/C(F)=N/Nc1ccc([N+](=O)[O-])cc1
inactive: [1] 36% | [2] 11.3% | [3] 23.1% | [4] -3.85% | [5] -6.15% | [6] 6.25%

O=C(/C(N=Nc1ccccc1)=C(\O)c1ccccc1)c1ccccc1
inactive: [1] -8.15% | [2] -9.7% | [3] 2.45% | [4] 11.8% | [5] 7.05% | [6] -6.2%

Cc1ccc(C(=O)CC2=NC3NN(c4ccccc4)C(=O)C3=C2CC(=O)c2ccc(C)cc2)cc1 (stereo unspecified)
inactive: [1] 38% | [2] 2.4% | [3] 4.55% | [4] -13.1% | [5] -9.05% | [6] 45.3%

CCCCCCCCCCc1c2nc(c(CCCCCCCCCC)c3ccc([nH]3)c(CCCCCCCCCC)c3ccc([nH]3)c(CCCCCCCCCC)c3nc1C=C3)C=C2
inactive: [1] -18.1% | [2] -11.9% | [3] -5.95% | [4] 23.4% | [5] 6% | [6] -63.7%

O=C(COc1ccc(Cl)cc1C(=O)O)NCc1cccc2ccccc12
inactive: [1] -0.2% | [2] 36% | [3] 41.8% | [4] 0.9% | [5] 46% | [6] 31.6%

Cc1ccc(S(=O)(=O)OCC2C(COS(=O)(=O)c3ccc(C)cc3)C3C=CC2C32CC2)cc1 (stereo unspecified)
inactive: [1] -5.5% | [2] -7.9% | [3] 27.9% | [6] 5.25%
active: [4] 77.7% | [5] 91%

O=C(Oc1ccc([N+](=O)[O-])cc1)C1CCCN1C(=O)OCc1ccccc1 (stereo unspecified)
inactive: [1] -6.55% | [2] -13.7% | [3] 7.55% | [4] 8.5% | [5] 7.2% | [6] 0.15%

Cc1nnc2c3nccnc3c(Cl)nn12
inactive: [1] 20.8% | [2] 25% | [3] 56.3% | [4] 20.3% | [5] 9% | [6] 24.1%

CCc1c(C)c(C#N)c(=S)n(C2OC(COC(C)=O)C(OC(C)=O)C(OC(C)=O)C2OC(C)=O)c1-c1ccccc1 (stereo unspecified)
inactive: [1] 2.55% | [2] 13.1% | [3] 37.6% | [4] 8.25% | [5] 11.1% | [6] 13.6%

Cc1cc(=O)n(-c2ccccc2)c(=O)n1-c1nc2ccccc2[nH]1
inactive: [1] 19% | [2] -8.4% | [3] 14.7% | [4] 3.65% | [5] -4.35% | [6] 32%

CCOC(=O)Nc1cc(C(F)(F)F)ccc1F
inactive: [1] -14.8% | [2] -16.2% | [3] -14% | [4] -43.9% | [5] 3.95% | [6] -7.1%

CN1NC(c2ccc(Cl)cc2)=C(C#N)C(=O)CC1c1ccccc1 (stereo unspecified)
inactive: [1] 2.1% | [2] -7.95% | [3] -5.05% | [4] 10.5% | [5] -20.4% | [6] 2.35%

CCCCOC(=O)C(C)OC(=O)OC (stereo unspecified)
inactive: [1] -21.1% | [2] -13% | [3] -2.25% | [4] -28.8% | [5] -15.7% | [6] 8%

COc1ccc2c(O)cc(C(=O)O)c(-c3ccccc3)c2c1
inactive: [1] -4.7% | [2] -12.8% | [3] -3.95% | [4] -17.5% | [5] 5.05% | [6] -22.6%

OC(Cc1cccnc1)(c1ccccc1)c1cccc2ccccc12 (stereo unspecified)
inactive: [1] 12.3% | [2] 13.8% | [3] -2.3% | [4] 7.45% | [5] 10.5% | [6] 13.9%

CCCCCC(C/C=N/N(C)C)C(O)(C(F)(F)F)C(F)(F)F (stereo unspecified)
inactive: [1] 1.35% | [2] 2.1% | [3] -5.15% | [4] -5.15% | [5] 15.4%
active: [6] 73.2%

O=c1cnn2c(n1)sc1ccc3ccccc3c12
inactive: [1] -11.8% | [2] -0.9% | [3] -15.4% | [4] 0.65% | [5] 26.5% | [6] 40.4%

O=C(O)c1ccc(O)cc1O
inactive: [1] 12.8% | [2] 18.6% | [3] -25.2% | [4] -29.4% | [5] -4.65% | [6] -2.5%

COC(=O)c1c2c(cc3nc4ccccc4nc13)OCO2
inactive: [1] 26.4% | [2] 9.75% | [3] 12.8% | [4] -1.8% | [5] 16.9% | [6] 21.6%

CC/C(=N\O)c1ccc2cc(Cl)c3ccccc3c2c1
inactive: [1] 21.7% | [2] 25.4% | [3] 44.5% | [4] 8.75% | [5] 54.2% | [6] 31.9%

From PubChem BioAssay (NCI)
